Hits are enriched below; roughly 7.1% of the tested compounds scored in any of these assays.
MCF10A rerep: induces DNA re-replication in MCF 10a normal breast cells | MCF 10A DNA re-replication, Hoechst nuclear intensity, 48 h | Potency, µM (titrated, usually from 46.1 µM), usual class: activators | 350,000 tested, 2.9% active | AID 624296; also: nearly all actives have a fitted effect of over 50% in size
p53 reactivation: re-activators of mutant p53. H1299 p53-A138V BP100-luciferase reporter, luminescence, 24 h. Potency, µM (highest dose often 92.2 µM), hits mostly activators. 320,000 tested, 0.063% active; also: nearly all actives have a fitted effect of over 45% in size
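p53-null H1299 cells stably carrying temperature-sensitive p53-A138V and a BP100-luciferase reporter were pinned with compounds (4-point, 1:5 series) and held 24 hrs at 37 deg C. Luminescence was read 10 min after detection reagent.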
SW480 rerep: induces DNA re-replication in SW480 colon adenocarcinoma cells. SW480 DNA re-replication, Hoechst DNA content imaging, 48 h. Potency, µM (titrated, usually from 46.1 µM), hits mostly activators. 340,000 tested, 1.8% active. AID 624297; also: nearly all actives have a fitted effect of over 55% in size
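Treated cells incubate 48 hr (37 C, 5% CO2), are stained 40 min with Hoechst, and nuclear fluorescence is enumerated; a rise in nuclei with high DNA signal marks re-replication.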
AT treatment: potential ataxia-telangiectasia treatments restoring KAP-1 phosphorylation | F2112 A-T fibroblasts, KAP-1 phosphorylation AlphaLISA; neocarzinostatin DNA damage 30 min before lysis | Potency, µM (highest dose often 57.5 µM), usual class: activators | 320,000 tested, 0.19% active; also: nearly all actives have a fitted effect of over 45% in size
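hTERT-immortalized A-T patient fibroblasts (F2112), 500 cells/well in OPTI-MEM, 1% FBS, got compounds for 60 min, then NCS for 30 min at 37C. Lysates were then assayed for phospho-KAP-1 by AlphaLISA (anti-pKAP1 donor, anti-KAP1 acceptor beads), 6 hr at 25C.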
ELG1 DNA repair: blocks ELG1-dependent DNA repair in HEK293T cells | HEK293T ELG1-luciferase reporter, luminescence, 16 h; DNA damage induced by 5-fluorouridine | Potency, µM (titrated, usually from 46.1 µM), hits mostly inhibitors | 330,000 tested, 2.3% active | AID 504467; also: nearly all actives have a fitted effect of over 55% in size
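Reporter activity after DNA damage by 5-fluorouridine is monitored. Compound-treated cells incubate 16 hr at 37 °C, then ONE-Glo is added for 30 min before luminescence reading.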
ELG1 genotox: inducers of genotoxicity in HEK293T ELG1-luciferase cells | AID 504466 | Potency, µM (titrated, usually from 46 µM), usual class: activators | HEK293T ELG1-luciferase reporter, luminescence, 16 h | 330,000 tested, 1.3% active; also: nearly all actives have a fitted effect of over 60% in size
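Genotoxicity was scored as increased ELG1-luciferase reporter signal, measured by ONE-Glo luminescence (30 min, room temperature). Compound or vehicle exposure of the HEK293T reporter cells lasted 16 hr at 37°C.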
Each line names hits and unclear results; the compound was inactive in the other large screens. Calls follow the shape of the dose curve; as a rule, active = well fitted curve in the direction sought with a large enough effect; inconclusive = small, poorly fitted or top-dose-only effect, or another doubt; inactive = no such curve, though single readings can be large; an effect the other way counts as inactive or inconclusive.

C#CCn1cc(Cl)cc(C(=O)Nc2ccccc2)c1=O	ELG1 DNA repair inconclusive
COc1ccc(-c2cc(C(=O)N3CCN(c4ncccn4)CC3)c3ccccc3n2)cc1	ELG1 DNA repair 16µM
O=C(Nc1nc(-c2ccccn2)cs1)c1ccc(-c2ccccc2F)o1	MCF10A rerep 21µM, SW480 rerep inconclusive, ELG1 genotox inconclusive
COCCOC(=O)C1=C(C)NC(=O)NC1c1cccc2ccccc12 (stereo not given)	none
CCc1ccc(Nc2nnc(SCC(=O)N(C)CC(=O)Nc3ccccc3CC)s2)cc1	MCF10A rerep inconclusive, p53 reactivation inconclusive, ELG1 DNA repair 18.4µM
COCCOC(=O)c1[nH]c2c(c1C)C(=O)CC(c1ccco1)C2 (stereo not given)	MCF10A rerep 8.2µM, SW480 rerep 1µM
Cc1ccc(S(=O)(=O)N(CCC(=O)NCC(c2ccccc2)N(C)C)c2ccccc2)cc1 (stereo not given)	none (no result: p53 reactivation, AT treatment, ELG1 DNA repair, ELG1 genotox)
O=C(CN1C(=O)NC2(CCc3ccccc32)C1=O)NCc1ccc(Cl)cc1 (stereo not given)	none
CCC(CO)(CO)N(CC(=O)Nc1ccc(OC)cc1)CC(=O)Nc1ccc(OC)cc1	ELG1 DNA repair inconclusive
Cc1cc2cc(CN(Cc3ccc4c(c3)OCO4)C(=O)c3cnccn3)c3nnnn3c2cc1C	ELG1 DNA repair 16µM
Cc1ccc(C)c(C(=O)N(Cc2nc(-c3ccc(Cl)cc3)no2)C(C)C)c1	MCF10A rerep 23µM, ELG1 DNA repair 21µM
Cc1ccc(N/C=C/C(=O)c2cccs2)cc1	ELG1 DNA repair inconclusive, ELG1 genotox 0.16µM
CCOc1ccc(-c2csc(/C(C#N)=C\c3ccc(O)c([N+](=O)[O-])c3)n2)cc1	MCF10A rerep inconclusive, SW480 rerep inconclusive, ELG1 DNA repair 13µM
Cc1cccc2cc3c(N)c(C(=O)N4CCOCC4)sc3nc12	MCF10A rerep 4.11µM, SW480 rerep 3.55µM, ELG1 DNA repair inconclusive, ELG1 genotox inconclusive
Cc1ccc(-n2[nH]c(C)c(/C=N/n3c(C)nc4ccccc4c3=O)c2=O)cc1	MCF10A rerep 4.6µM, SW480 rerep inconclusive
CCOC(=O)C1=C(c2ccccc2)c2ccc(OC)cc2N(S(=O)(=O)C(F)(F)F)C1C(=O)OCC (stereo not given)	MCF10A rerep inconclusive, ELG1 DNA repair 14.6µM
C(=C\c1nccc2c1[nH]c1ccccc12)/c1ccccc1	MCF10A rerep inconclusive, SW480 rerep 11.6µM, AT treatment 22.4µM, ELG1 DNA repair inconclusive
Cc1noc(C)c1COC(=O)c1cccc(S(=O)(=O)N2CCOCC2)c1	none
COc1ccc(Cc2cnc(N)nc2N)cc1OC	none (no result: p53 reactivation, AT treatment, ELG1 DNA repair, ELG1 genotox)
Cc1ccc2c(C)c(C(=O)N(Cc3ccc(N(C)C)cc3)C3CCS(=O)(=O)C3)oc2c1 (stereo not given)	ELG1 DNA repair 16µM
CN(C)CCCn1cnc2c1c(=O)[nH]c(=O)n2Cc1ccccc1	none
CCOc1ccc(Cl)cc1S(=O)(=O)N1CCC(C(=O)N2CCCC2)CC1	MCF10A rerep inconclusive
CN(CC1CCCO1)S(=O)(=O)c1ccc(C(=O)Nc2ccc3c(c2)OCO3)cc1 (stereo not given)	ELG1 DNA repair 11.6µM
CCOC(=O)C1CCN(C(=O)COC(=O)CNC(=O)c2ccc(C(C)(C)C)cc2)CC1	none
COCCOC(=O)C1=C(C)NC(=S)NC1/C=C/c1ccccc1 (stereo not given)	ELG1 DNA repair 5.8µM
COc1ccc(CC(=O)NCC2CCCN(Cc3ccc(SC)cc3)C2)cc1 (stereo not given)	none
Cc1cccc(-c2noc(CN(C(=O)c3c(-c4ccccc4Cl)noc3C)C(C)C)n2)c1	MCF10A rerep inconclusive, ELG1 DNA repair 21µM
COc1ccc(NC(=O)c2ccc3c(c2)OCO3)cc1	ELG1 DNA repair inconclusive, ELG1 genotox 5.17µM
C=CCNC(=O)c1ccc(N(Cc2ccc(Cl)cc2)S(C)(=O)=O)cc1	ELG1 DNA repair inconclusive (no result: p53 reactivation)
CN(Cc1ccccc1)C(=O)COC(=O)C1CCN(S(=O)(=O)c2ccc(Cl)c(C(F)(F)F)c2)CC1	none
COc1cc(C2C3=C(COC3=O)Oc3cc4c(cc32)OCO4)ccc1OC(C)=O (stereo not given)	MCF10A rerep inconclusive, SW480 rerep 3.66µM (no result: p53 reactivation, AT treatment, ELG1 DNA repair, ELG1 genotox)
CCn1cc(C(=O)NCCc2ccc(OC)cc2)c(=O)c2ccc(C)nc21	none
CCCOc1ccc(C=Nc2ccc(OC)c(S(=O)(=O)N3CCOCC3)c2)c(O)c1	none
Cc1ccc(OCC(=O)N/N=C/c2cn(C)c3ccccc23)cc1	MCF10A rerep inconclusive
Cc1cc(S(=O)(=O)Nc2nc(CN3CCOCC3)nc3sc4c(c23)CCC4)ccc1F	MCF10A rerep inconclusive, SW480 rerep inconclusive
O=C(Nc1ccc2c(c1)OCCO2)c1ccc(Cl)c(Cl)c1	ELG1 DNA repair inconclusive, ELG1 genotox 2.59µM
COc1ccccc1Nc1nc(C)nc2c1oc1ccccc12	MCF10A rerep 18µM, ELG1 DNA repair inconclusive
N#CC1=C(N)Oc2ccc3ccccc3c2C1c1cccnc1 (stereo not given)	MCF10A rerep 1.6µM, SW480 rerep 4.6µM, ELG1 DNA repair inconclusive
Cc1ccc(C)c(S(=O)(=O)NC(C)C(=O)NCc2ccccn2)c1 (stereo not given)	none
O=C(CCCC(=O)N(CC(=O)NC1CCCCC1)c1ccccc1F)Nc1ccccn1	none
CCCNC(=S)Nc1ccc(F)cc1F	ELG1 DNA repair 16µM
CCOc1ccc2nc(SCC(=O)NCc3ccco3)sc2c1	none
Cc1c(OC(C)C(=O)N2C[C@H]3C[C@@H](C2)c2cccc(=O)n2C3)ccc2c3c(c(=O)oc12)CCCC3 (stereo not given in full)	none
COc1ccc(-n2c(CCC(=O)O)ccc2-c2ccccc2)cc1	none
COc1ccc(C)cc1NC(=O)CN(C)S(=O)(=O)c1cnc[nH]1	MCF10A rerep 23.1µM, SW480 rerep inconclusive
Cc1ccc(SCC(=O)OCC(=O)NC2(C#N)CCCCC2)cc1	SW480 rerep inconclusive
O=C(CCl)N1N=C(c2ccco2)CC1c1cccs1 (stereo not given)	MCF10A rerep 21µM, SW480 rerep 3.3µM, ELG1 DNA repair inconclusive
COc1ccc(OCC(=O)Nc2cccc(S(=O)(=O)N(C)c3ccccc3)c2)c([N+](=O)[O-])c1	ELG1 DNA repair inconclusive
COc1ccc(Cl)cc1NC(=O)CN(C)CC(=O)N1CC(=O)Nc2ccccc21	MCF10A rerep inconclusive
COc1cc2c(cc1OC)C(c1ccccc1)N(C(=O)CCl)CC2 (stereo not given)	MCF10A rerep 16µM, SW480 rerep 16µM, ELG1 DNA repair inconclusive, ELG1 genotox inconclusive
C=CCc1ccccc1OCC(O)CN1CCN(c2ccc(OC)cc2)CC1 (stereo not given)	none
Cc1cc(NC(=O)CSc2nnnn2C)n(-c2ccccc2)n1	MCF10A rerep 6.51µM, SW480 rerep 4.11µM
O=C(NCc1ccco1)c1nc2c(nnn2Cc2ccccc2Cl)c(=O)[nH]1	p53 reactivation inconclusive, ELG1 DNA repair 21µM
CCOC(=O)c1c(NC(=O)CSc2ncnc3ccccc23)sc(C(C)=O)c1C	MCF10A rerep inconclusive, ELG1 DNA repair 14.6µM
